Hits are enriched below; roughly 8.9% of the tested compounds scored in any of these assays.
IMPase Li cell: membrane-permeable IMPase blocker, potentiated with lithium | CHO-M1 cells, IP1 TR-FRET (IP-One), carbachol + lithium | Potency, µM (highest dose often 59.4 µM), actives largely listed as inhibitors | hit rate 0.35% among 210,000 | AID 1457;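 further: IP1 builds up when IMPase is blocked and the TR-FRET signal falls; nearly all actives have a fitted effect of over 50% in size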
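Lithium-sensitised IP1 accumulation assay; M1-expressing CHO cells treated 30 min at 37C with compound. Competitive antibody detection by time-resolved FRET followed a 10 min room-temperature lysis step.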
NPSR antag: neuropeptide S receptor (human) antagonism, cAMP; Q6W5P4; CHO-NPSR cells, cAMP TR-FRET, antagonist mode; Potency, µM (doses to about 38.3 µM), actives largely listed as inhibitors; hit rate 1% among 220,000; AID 1461; further: nearly all actives have a fitted effect of over 50% in size
Target sequence (Q6W5P4 whole entry, looked up): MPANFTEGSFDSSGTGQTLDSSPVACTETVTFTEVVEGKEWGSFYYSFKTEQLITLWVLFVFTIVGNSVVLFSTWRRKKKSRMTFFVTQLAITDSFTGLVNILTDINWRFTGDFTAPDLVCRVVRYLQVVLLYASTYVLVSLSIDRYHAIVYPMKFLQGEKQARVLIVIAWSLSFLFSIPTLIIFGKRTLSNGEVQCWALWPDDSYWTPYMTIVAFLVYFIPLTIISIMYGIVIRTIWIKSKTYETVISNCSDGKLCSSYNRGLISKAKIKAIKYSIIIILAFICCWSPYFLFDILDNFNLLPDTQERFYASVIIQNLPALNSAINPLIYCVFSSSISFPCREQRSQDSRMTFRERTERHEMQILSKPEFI
ALDH1A1 inh: inhibitors of human aldehyde dehydrogenase 1A1; P00352; Purified ALDH1A1, NADH fluorescence, propionaldehyde substrate; Potency, µM (series often up to 75.3 µM), actives largely listed as inhibitors; hit rate 7.3% among 220,000; AID 1030; active means well fitted inhibition curve with a large enough effect, not every such curve was filed as active; inconclusive means small, poorly fitted or top-dose-only effect, or another doubt; inactive means no such curve, though single readings can be large or run the other way
12-hLO inh: blocks human 12-lipoxygenase activity | hit rate 0.12% among 150,000 | Potency, µM (series often up to 57.1 µM), usual class: inhibitors | purified 12-hLO, xylenol orange hydroperoxide absorbance | P18054; further: nearly all actives have a fitted effect of over 55% in size
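Lipoxygenase turnover measured by absorbance at 573 and 405 nm after Fe-XO development. Human 12hLO 150 nM, arachidonate 40 uM, pH 7.0 Hepes buffer with detergent; 15 min compound preincubation, 30 min reaction.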
IMPase inh: membrane-permeable compound that blocks inositol monophosphatase. P97697. CHO-M1 cells, IP1 accumulation, HTRF TR-FRET ratio. inhibition (IP1 accumulation), % at 46.1 µM. 120,000 tested, under 10 active; active means well fitted curve in the direction sought with a large enough effect in the signal ratio, not every such curve was filed as active; inconclusive means small, poorly fitted or top-dose-only effect, or a change in a side signal; inactive means no such curve, though single readings can be large or run the other way; the % refers to the signal ratio;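 further: cells stimulated with carbachol in lithium chloride buffer; higher means more IMPase inhibition seen as more IP1 and lower FRET ratio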
Target sequence (P97697 whole entry, looked up): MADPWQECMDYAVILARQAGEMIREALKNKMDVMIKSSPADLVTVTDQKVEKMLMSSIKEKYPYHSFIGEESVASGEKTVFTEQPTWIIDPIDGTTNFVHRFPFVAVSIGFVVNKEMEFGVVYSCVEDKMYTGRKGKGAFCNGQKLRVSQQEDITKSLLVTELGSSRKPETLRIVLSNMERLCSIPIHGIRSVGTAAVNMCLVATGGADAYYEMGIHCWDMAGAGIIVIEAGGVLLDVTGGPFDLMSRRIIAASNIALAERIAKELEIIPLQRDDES
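Elevated IP1 in lysates lowers TR-FRET signal (665/620 ratio and 620 channel reported). Cells were CHO-M1, given carbachol (50 uM as added) plus 50mM LiCl, pH 7.4, 30 min, 37C; compounds titrated up to 46 uM; AC50 by Hill equation.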
HPGD inh: blocks human HPGD enzyme activity; P15428; purified HPGD, NADH fluorescence kinetic, PGE2 substrate; Potency, µM, hits mostly inhibitors; hit rate 4.3% among 150,000; AID 894; active means well fitted inhibition curve with a large enough effect, not every such curve was filed as active; inconclusive means small, poorly fitted or top-dose-only effect, or another doubt; inactive means no such curve, though single readings can be large or run the other way
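NADH formation kinetics: reaction with 30 uM PGE2 and 1 mM NAD+ (final), 20 nM enzyme, Tris-HCl pH 8 with Tween 20, after 15 min compound preincubation at room temperature. Fluorescence change, last versus first of five reads.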
Hits are given with their value; - = inactive; ? = inconclusive; . = no result shown; [ ] = remark or other dose. Unless noted, the call rests on the fitted dose curve; in most records, active means well fitted curve in the direction sought with a large enough effect; inconclusive means small, poorly fitted or top-dose-only effect, or another doubt; inactive means no such curve, though single readings can be large; an effect the other way counts as inactive or inconclusive.

SMILES | IMPase Li cell | NPSR antag | ALDH1A1 inh | 12-hLO inh | IMPase inh | HPGD inh
CCO[C@H]1OC(C(=O)N2CCN(Cc3ccc4c(c3)OCO4)CC2)=C[C@@H](c2ccc(Br)cc2)[C@@H]1CCCO | - | ? | - | . | . | .
Fc1ccc(/C=C2\CCCC3=C2NC(=S)NC3c2ccc(F)cc2)cc1 (centres undefined) | - | - | ? | ? | . | 25µM
CCn1c(N)c(C(=O)NCc2ccc3c(c2)OCO3)sc1=S | - | - | 20µM | - | - | 16µM
Cc1ccc2[nH]c(=O)c(CN(C(=O)c3cccc([N+](=O)[O-])c3)C(C)(C)C)cc2c1 | . | - | . | . | . | .
CC(C)(C)SCCNS(=O)(=O)c1ccccc1 | - | ? | ? | - | - | -
COc1ccccc1Oc1ccc(S(=O)(=O)N2CCN(C)CC2)cc1 | - | - | ? | . | . | .
Cc1oc(-c2cc(F)ccc2F)nc1CN1CCN(c2ncnc3ccccc23)CC1 | - | - | 7.94µM | . | . | .
O=C(c1ccccc1)c1ncc(C(F)(F)F)cc1Cl | - | - | - | - | - | 32µM
COc1ccc(C2NC(=S)NC(C)=C2C(=O)c2ccccc2)cc1OC (centres undefined) | - | - | 11µM | - | - | -
Cn1nnnc1SCCNCc1ccccc1OCc1ccc(Cl)cc1 | - | - | - | - | . | -
COC(=O)c1cc(=O)n(Cc2ccco2)c(=Nc2ccc(F)c(Cl)c2)s1 | - | ? | 3.5µM | - | - | -
COc1ccc(S(=O)(=O)N2CCCCC2)cc1NC(=O)CN(C)C1CCCCC1 | - | - | - | . | . | .
CCn1c(COc2ccc3c(c2)OCO3)nnc1SCC(=O)c1ccccc1 | - | ? | ? | - | - | 22µM
CCOC(=O)c1sc2nc(C)nc(N3CCCCC3C)c2c1C (centres undefined) | - | - | ? | . | . | .
COc1ccc(NS(=O)(=O)c2ccc(Oc3ncccn3)cc2)cc1 | - | - | - | - | - | -
CCOC(=O)C1C(c2cc(OC)c(OC)c(OC)c2)NC(=S)NC1(O)C(F)(F)F (centres undefined) | - | - | ? | - | - | 32µM
CCc1cc2ccc(C)cc2nc1SCC(=O)NNC(=O)c1ccco1 | - | - | 4µM | - | . | -
O=C(O)CC(SCC(=O)Nc1ccc(S(=O)(=O)N2CCCC2)cc1)C(=O)O (centres undefined) | - | - | 8.91µM | . | . | .
CCc1c(-c2ccccc2)[n+](=O)c2c(n1[O-])CCC2 | . | - | . | . | . | .
CCCOc1ccc(NC(=O)C2CC(=O)N3CCCN=C3S2)cc1 (centres undefined) | - | - | 2.82µM | - | - | -
Cc1ccc(N2C(=N)SCC2=O)cc1Cl | - | - | ? | - | . | 14µM
CC1CCN(S(=O)(=O)N2CCC(C(=O)NC3CCCC3)CC2)CC1 | - | - | - | . | . | .
Cc1ccc(NC(=O)COC(=O)Cc2csc(-c3ccc(Cl)cc3)n2)cc1C | - | - | - | - | . | -
N=c1sccn1CC(=O)Nc1ccc(S(N)(=O)=O)cc1 | . | - | 7.1µM | . | . | .
CC(=O)Cc1ccccc1OC(=O)c1ccco1 | . | - | - | - | - | .
SMILES | IMPase Li cell | NPSR antag | ALDH1A1 inh | 12-hLO inh | IMPase inh | HPGD inh
O=C(CSc1ncnc2c1oc1ccccc12)N1CCc2ccccc2C1 | - | - | - | - | - | 4µM
COc1ccc2c(c1)Cc1sc(NC(=O)c3cccs3)nc1-2 | - | ? | 2.5µM | ? | - | -
O=C(Nc1cccc(S(=O)(=O)N2CCOCC2)c1)C(c1ccccc1)N1CCCCC1 (centres undefined) | - | - | 7.1µM | . | . | .
O=C(CSc1nnnn1-c1ccccc1)NC(=O)Nc1ccc2c(c1)OCCO2 | - | - | ? | - | - | -
CC(C)(C)NC(=O)CSc1nc2ccc(NC(=O)CSc3nnc(N)s3)cc2s1 | - | - | - | - | . | 32µM
COc1cc(/C=N/NC(=O)C(=O)NCc2cccnc2)cc(OC)c1OC | - | - | - | - | . | -
CC/C(=N\NC(=O)c1ccc(CN(C)S(=O)(=O)c2ccc(C)cc2)cc1)c1ccc(OC(F)F)cc1 | - | - | 13µM | - | . | -
CC1CCc2c(sc(NC(=O)C3CCCO3)c2C#N)C1 (centres undefined) | - | - | ? | . | . | .
CN(C)c1ccc(NC(=O)N2CCOCC2)cc1 | - | - | - | - | ? | -
CCOC(=O)C1=NN(c2ccc(OC)cc2)C(c2ccccc2)CC1=O (centres undefined) | - | - | - | - | - | -
CC1=C(C#N)C2(O)C(=O)c3ccccc3C2(O)N1 (centres undefined) | - | - | ? | . | . | .
COC(=O)c1c(NC(=O)c2nc3ccccc3s2)sc2c1CCN(C(C)=O)C2 | - | ? | 13µM | - | - | -
CC(C)[C@H](NS(=O)(=O)c1ccccc1)C(=O)OCC(=O)Nc1ccc2c(c1)OCO2 | - | - | - | - | . | -
CC(=O)Nc1ccc(S(=O)(=O)NNC(=O)c2cccc3ccccc23)cc1 | - | - | - | - | - | -
CCOCC(=O)Nc1cc(S(=O)(=O)N2CCOCC2)ccc1N1CCCCC1 | - | - | 2.8µM | . | . | .
CC(C)(C)NC(=O)c1cc(F)c(F)cc1Cl | - | - | - | - | - | -
COc1ccc(-c2nc(NC(=O)c3cc(C(C)(C)C)nn3C)sc2C)cc1 | - | - | ? | ? | - | ?
COc1ccc(/C=N/NS(=O)(=O)c2ccc(C)cc2)cc1OC(=O)c1ccc(C)cc1 | - | - | ? | - | - | -
CN(C)S(=O)(=O)c1cccc(NC(=S)N2CCCCC2CO)c1 (centres undefined) | - | - | - | . | . | .
O=C(NC1CCCCC1)C(c1ccc2ncccc2c1)N(Cc1ccc2c(c1)OCO2)C(=O)c1ccc2c(c1)OCCO2 (centres undefined) | - | - | 28µM | - | . | -
O=C(CSc1nnc(-c2ccccc2O)o1)N1CCc2ccccc2C1 | - | - | 22µM | - | - | -
